# Measurements published in PubChem BioAssay (NCATS).
# Inconclusive results are not listed. Entries that show only a call come without a potency. Active and inactive are the calls of the source. The call rests on the fitted dose curve; in most records, active means well fitted curve in the direction sought with a large enough effect; inconclusive means small, poorly fitted or top-dose-only effect, or another doubt; inactive means no such curve, though single readings can be large; an effect the other way counts as inactive or inconclusive.
# Legend:
# [1] = target: Aldehyde dehydrogenase, mitochondrial (Homo sapiens) (UniProt P05091); assay: qHTS for Inhibitors of the Aldehyde Dehydrogenase Family (ALDH2) Primary screen (AID 2061308); details: ALDH2 enzyme inhibition qHTS, 1536-well; series mostly up to 56 µM; further: nearly all actives have a fitted effect of over 55% in size
# [2] = target: Retinaldehyde dehydrogenase 3 (Homo sapiens) (UniProt P47895); assay: qHTS for Inhibitors of the Aldehyde Dehydrogenase Family (ALDH1A3) Primary screen (AID 2061315); details: ALDH inhibition qHTS; series mostly up to 56 µM
Structure (SMILES),Potency [1],Potency [2]
COC(=O)[C@H](Cc1ccc(O[S+](=O)([O-])c2cccc3cnccc23)cc1)N(C)[S+](=O)([O-])c1ccc2cnccc2c1,inactive,inactive
Cc1cc2c(s1)c1cnn(Cc3c(F)ccc(Cl)c3F)c(=O)c1n2C,inactive,inactive
CCOC(=O)c1cc2c([nH]1)CCCC2=O,inactive,inactive
COc1ccc(C2c3c(ncn(CCCc4ccccc4)c3=N)Oc3ccc4ccccc4c32)cc1OC (centres undefined),inactive,inactive
COc1ccc(C(=O)Oc2ccc(-c3nc4ccccc4[nH]3)cc2)cc1OC,inactive,inactive
COc1cc(-c2nc(Nc3ccc(F)c(F)c3)c3ccccc3n2)ccn1,inactive,inactive
Cc1cc(C)nc(NC(=S)N2CCN(c3ccc(F)cc3F)CC2)c1,inactive,inactive
Cc1cc2c(s1)c1c(C)nn(Cc3ccccc3F)c(=O)c1n2C,inactive,inactive
Cc1cn(-c2cccc(NC(=O)c3ccc(C)c(Nc4nccc(-c5cccnc5)n4)c3)c2)cn1,inactive,inactive
COc1ccc(C2=Nn3c(nnc3-c3ccccc3C(F)(F)F)SC2)cc1OC,inactive,inactive
Cn1cc(P(=O)(c2ccccc2)c2ccccc2)c2ccccc21,inactive,inactive
Cc1ccc(-c2csc3ncnc(Sc4nnnn4C)c23)cc1,inactive,inactive
Cc1cccc(-n2cnc3cc(C(=O)N4CCCCC4)ccc32)c1,inactive,inactive
Cc1ccc(-n2c(=O)ccc(=O)n2CC(=O)NCCc2ccccc2)cc1,inactive,inactive
COc1cccc(S(=O)(=O)Nc2cnccc2C(=O)Nc2nc(-c3ccccc3)cs2)c1,inactive,inactive
O=C1CCc2cc(S(=O)(=O)Nc3cccc(B(O)O)c3)ccc2N1,inactive,inactive
COc1ccc(NC(=O)c2cccnc2C)cc1S(=O)(=O)Nc1ccc(Br)cc1,inactive,inactive
Cc1ccc(S(=O)(=O)Nc2cnccc2C(=O)Nc2nc(-c3ccncc3)cs2)cc1,inactive,inactive
Cc1ccc(S(=O)(=O)Nc2cnccc2C(=O)Nc2ccc(C#N)cc2)cc1,inactive,inactive
CC(C)(C)OC(=O)NCCOCCOCCOc1cccc(-n2ncc3c2CCCC3NC(=O)c2ccccn2)c1 (centres undefined),inactive,inactive
FC(F)(F)c1ccc(-c2nc(NCc3ccc(-c4ccnc(C(F)(F)F)c4)cc3)c3ccccc3n2)cc1,inactive,inactive
O=S(=O)(Nc1cccc2cccnc12)c1ccc(Br)s1,inactive,inactive
Cc1ccc(S(=O)(=O)N(C)c2cccc3cccnc23)cc1,inactive,inactive
FC(F)(F)c1ccccc1-c1nc(NCC23CC4CC(CC(C4)C2)C3)c2ccccc2n1,inactive,inactive

Structure (SMILES),Potency [1],Potency [2]
CCOc1ccc(COc2ccc(-c3nc4ccccc4[nH]3)cc2)cc1,inactive,inactive
Cc1ccnc(NC(=S)N2CCc3ccccc3C2)c1,inactive,inactive
COc1cc(F)c(S(=O)(=O)N2CCCN(S(=O)(=O)c3ccc(N)cc3)CC2)c(F)c1,inactive,inactive
Cc1cn([C@H]2C[C@H](N[S+](=O)([O-])Cc3ccccc3)[C@@H](CO)O2)c(=O)[nH]c1=O,inactive,inactive
Cc1ccc(-c2cc(C(=O)O)c3cccc(C)c3n2)cc1C,inactive,inactive
CC(C)(C)c1cccc(-n2cnc3cc(C(=O)N4CCCCC4)ccc32)c1,inactive,inactive
CC(C)(C)NS(=O)(=O)c1cccc(-c2nnc(SCC(=O)Nc3ccc(C(=O)O)cc3)n2-c2ccc(F)cc2)c1,inactive,inactive
CCOC(=O)CCc1cc(F)c(S(=O)(=O)N2CCN(S(=O)(=O)c3ccc4c(c3)OCCO4)CC2)cc1F,inactive,inactive
Cc1ccc(S(=O)(=O)Nc2ccccc2C(=O)Nc2nc(-c3ccccc3)c(C)s2)cc1,inactive,inactive
FC(F)(F)c1cccc(N2CCN(C(=S)Nc3cc(C(F)(F)F)ccn3)CC2)c1,inactive,inactive
COc1ccc(CN(Cc2ccccc2)C(=O)c2ccccc2O)cc1COc1ccc(NC(C)=O)cc1,inactive,inactive
Oc1ccc(/C=C/c2c(F)cccc2F)c2cccnc12,inactive,inactive
Cc1nnc(-c2ccccc2)n1CCCn1ccnc1,inactive,inactive
COc1cccc(C2c3c(ncn(CCN4CCOCC4)c3=N)Oc3ccc4ccccc4c32)c1 (centres undefined),inactive,inactive
COc1ccc(-c2nnc3n2N=C(c2c(OC)cccc2OC)CS3)c(OC)c1,inactive,inactive
Cc1ccc(OCCn2c(CCNC(=O)c3ccc[nH]3)nc3ccccc32)cc1,inactive,inactive
CCCn1c(C)nc2c(NCCCN3CCCCC3C)nc(C)nc21 (centres undefined),inactive,inactive
COC(=O)c1ccc(O)c2ncccc12,inactive,inactive
O=C(Nc1nc(-c2ccccc2)cs1)c1ccncc1NS(=O)(=O)c1ccc(N2CCCC2=O)cc1,inactive,inactive
O=C(Nc1ccccc1)Nc1nc(Nc2cc(F)cc(F)c2)nc(NC2CCCC2)n1,inactive,inactive
O=C(CSc1nnc(-c2cccc([S+](=O)([O-])N3CCCC3)c2)n1-c1ccccc1)Nc1cccc(C(F)(F)F)c1,inactive,inactive
Cc1nc(C)c(-c2ccc3ncnc(N(C)Cc4sccc4C)c3c2)s1,inactive,inactive
Cc1cc2c(s1)c1cnn(Cc3ccc(F)cc3)c(=O)c1n2C,inactive,inactive
